The supplement of paper PMC6555819

Tests used:
Experiment in all cases: PBM binding z-score (relative to random genomic background probes); higher = stronger binding; sequences stand for … in GC…GCGATTGACAGCGTAGAATGAAGG
[1] = tested on: FXR:RXRa (NR concentration 270 nM, RXRa partner concentration 90 nM)
Method in brief: (§1)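 Scanned fluorescence from custom Agilent 4×180K protein-binding microarrays was regression-normalized. Binding z-scores use random background probes as reference. Ligand-free nuclear receptor dimers were incubated on the arrays for 1 h and detected with antibodies against each partner (one per run).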

[2] = tested on: LXRa:RXRa (NR concentration 270 nM, RXRa partner concentration 90 nM)
Method in brief: as §1

[3] = tested on: LXRa homodimer (NR concentration 270 nM)
Method in brief: as §1

[4] = tested on: LXRb:RXRa (NR concentration 270 nM, RXRa partner concentration 90 nM)
Method in brief: as §1

[5] = tested on: LXRb homodimer (NR concentration 270 nM)
Method in brief: as §1

[6] = tested on: PPARa:RXRa (NR concentration 270 nM, RXRa partner concentration 90 nM)
Method in brief: as §1

[7] = tested on: PPARg:RXRa (NR concentration 180 nM, RXRa partner concentration 90 nM)
Method in brief: as §1

[8] = tested on: PPARg:RXRa 270nM:90nM, anti-RXR (NR concentration 270 nM, RXRa partner concentration 90 nM)
Method in brief: as §1

[9] = tested on: PPARg:RXRa 30nM:10nM, anti-RXR (NR concentration 30 nM, RXRa partner concentration 10 nM)
Method in brief: as §1

[10] = tested on: PPARg:RXRa 90nM:30nM, anti-RXR (NR concentration 90 nM, RXRa partner concentration 30 nM)
Method in brief: as §1

[11] = tested on: PPARg:RXRa DBDmut IVT, anti-RXR (DBD mutation: RXRa K156A/R161A, NR concentration 270 nM, RXRa partner concentration 90 nM)
Method in brief: as §1

[12] = tested on: PPARg:RXRa IVT, anti-PPARg (NR concentration 270 nM, RXRa partner concentration 90 nM)
Method in brief: as §1

[13] = tested on: PPARg DBDmut:RXRa IVT, anti-PPARg (DBD mutation: PPARg1 K132A/R137A, NR concentration 270 nM, RXRa partner concentration 90 nM)
Method in brief: as §1

[14] = tested on: PPARg DBDmut IVT, anti-PPARg (DBD mutation: PPARg1 K132A/R137A, NR concentration 270 nM)
Method in brief: as §1

[15] = tested on: PPARg homodimer (NR concentration 180 nM)
Method in brief: as §1

[16] = tested on: PXR:RXRa (NR concentration 270 nM, RXRa partner concentration 90 nM)
Method in brief: as §1

[17] = tested on: PXR homodimer (NR concentration 270 nM)
Method in brief: as §1

[18] = tested on: RARa:RXR (NR concentration 270 nM, RXRa partner concentration 90 nM)
Method in brief: as §1

[19] = tested on: RARa homodimer (NR concentration 270 nM)
Method in brief: as §1

[20] = tested on: RARb:RXRa (NR concentration 270 nM, RXRa partner concentration 90 nM)
Method in brief: as §1

Sequence | PBM binding z-score [1] | PBM binding z-score [2] | PBM binding z-score [3] | PBM binding z-score [4] | PBM binding z-score [5] | PBM binding z-score [6] | PBM binding z-score [7] | PBM binding z-score [8] | PBM binding z-score [9] | PBM binding z-score [10] | PBM binding z-score [11] | PBM binding z-score [12] | PBM binding z-score [13] | PBM binding z-score [14] | PBM binding z-score [15] | PBM binding z-score [16] | PBM binding z-score [17] | PBM binding z-score [18] | PBM binding z-score [19] | PBM binding z-score [20]
CGTCCAAGGTCAATGCTGGGTCAGTGAAAGCATT | 6.49 | 4.95 | 0.942 | 3.75 | 0.628 | 5.14 | 3.82 | 4.53 | 1.09 | 3.07 | 3.06 | 3.71 | -0.934 | -0.907 | 4.17 | 4.66 | 1.2 | 5.52 | 0.99 | 5.31
AGAATGAGGTTACCAAAGATCAGGAAAACGCTTG | 1.7 | 6.01 | -0.322 | 3.66 | -0.00832 | 3.51 | 2.7 | 2.54 | 0.962 | 2.01 | 4.01 | 3.35 | 0.931 | 0.626 | 0.925 | 1.57 | -0.0296 | 2.1 | 0.339 | 1.95
AGTACGAGGGCACGCTGAGTTGATAGCAGAGTAG | 0.909 | 0.941 | -0.408 | 0.078 | -0.497 | 1.63 | 1.26 | 0.976 | -0.181 | 0.652 | 2.66 | 2.52 | 0.166 | 0.462 | 0.0101 | 1.4 | 0.398 | 0.957 | -0.0662 | 2.64
TCACGGAGGACACGAAAGGTCAGAGCTCGACATC | 3.04 | 4.14 | 3.14 | 3.07 | -0.784 | 3.5 | 1.48 | 2.62 | 2.28 | 2.43 | 1.84 | 1.63 | -0.581 | -0.261 | 2.1 | 4.03 | 0.408 | 4.8 | 1.27 | 4.28
TCAGACAGGTGAAGGTACCTCAGGTACGCAGTCG | 0.559 | 0.611 | -0.182 | 0.0572 | -0.29 | 1.13 | 0.642 | 1.8 | 3.41 | 2.54 | 1.89 | 0.885 | 0.0512 | -0.186 | 0.265 | 0.248 | -0.155 | 0.888 | -0.298 | 0.914
ATCGCTAGGTAAAAGTTCAGTGAATCCCGAGGAT | 0.352 | 1.06 | 0.677 | 0.618 | -0.3 | 2.84 | 4.94 | 5.9 | 5.05 | 6.23 | -0.272 | 1.63 | 0.14 | -0.441 | 0.521 | 1.64 | 1.06 | 1.49 | -0.726 | 2.04
CGTCCAAGGTCATAGGAGGTCAGTGAGGACAGAT | 7.69 | 7.5 | 5.15 | 6.18 | 0.987 | 5.86 | 5.58 | 5.89 | 2.52 | 4.86 | 3.74 | 4.55 | 1.02 | 0.649 | 5.73 | 6.88 | 11.7 | 6.37 | 3.47 | 5.29
CGTCCAAGATCAATGCTAGGTCAGTGAAAGCATT | 0.162 | 0.466 | 0.903 | 0.371 | 0.134 | 0.544 | -0.0678 | -0.118 | -0.166 | -0.214 | 0.0283 | 0.44 | -0.261 | 0.071 | 0.835 | 0.204 | 0.467 | 0.725 | 0.103 | 1.7
TTACCAAGGTGAAGGGTCGTTGATGCACGCCTTG | 1.88 | 1.13 | -0.449 | 1.03 | -0.693 | 3.65 | 6.01 | 6.42 | 4.63 | 6.33 | 1.59 | 4 | 0.187 | -0.561 | 0.981 | 1.57 | -0.419 | 2.72 | -0.291 | 2.08
AATACAGGGTCACTACGCCAGAGTAGGTACGAAT | 6.43 | 4.99 | 1.13 | 4.16 | 1.17 | 5.41 | 6.19 | 5.01 | 2.58 | 3.89 | 2.98 | 4.51 | 2.04 | 1.71 | 2.16 | 3.28 | 0.564 | 4.53 | 1.63 | 4.17
TTACCCAGGTGAGCTGAGGTCGTTGATCCAACTC | 1.83 | 0.726 | -0.313 | 0.515 | -1.12 | 1.35 | 0.177 | 0.382 | -0.172 | 0.184 | 0.846 | 1.89 | -1.04 | -0.726 | 0.267 | 4.2 | 0.439 | 1.55 | -1.01 | 1.1
CGTCCAAGGTCAAAGGTCAGAGAAGAGATGACGG | 8.35 | 7.24 | 3.55 | 6.68 | 1.89 | 7.26 | 10.7 | 9.26 | 8.39 | 9.75 | 4.12 | 6.13 | 1.12 | 0.47 | 3.77 | 7.04 | 1.67 | 8.89 | 1.92 | 5.97
AGTCAAAGTTCACTAGGTAACCTAAGATTCAGCT | 5.37 | 5.38 | 3.76 | 3.3 | 1.13 | 4.71 | 7.18 | 6.5 | 4 | 5.96 | 3.06 | 5.17 | 0.689 | 0.943 | 2.98 | 4.37 | 4.07 | 3.78 | 1.73 | 4.7
CCACACAGGTGAAAGGTAACTCAGTCTGGTACGC | 1.02 | 1.03 | 0.186 | 1.15 | -0.0183 | 3.42 | 5.45 | 5.54 | 3.68 | 5.21 | 2.15 | 3.2 | 0.0609 | 0.1 | 1.3 | 1.22 | 0.292 | 1.76 | 0.461 | 1.38
